Measurements taken from the supplement of paper PMC10127200.
Where a name gives a salt, the structure may show the parent alone.

Test system: 786-O
Assay: Euclidean distance of Cell Painting phenotypic profile (signed KS, 77 features) to DMSO centroid (dimensionless distance); 5 or 10 uM (library dependent); higher = stronger phenotypic change vs DMSO (phenoactivity)
Settings: 48 h
In short: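 At 10 or 5 uM, as set by the library, and 0.1% DMSO final, compounds were applied for 48 h to five cancer lines and one healthy fibroblast line. Stained cells were imaged confocally at 20X in 9 fields per well, and Harmony extracted 77 features scored as signed Kolmogorov-Smirnov statistics against vehicle wells on the same plate. Profiles underwent plate-position correction, correlation weighting and replicate averaging at the top dose. Phenoactivity is the Euclidean distance from each such profile to the median vehicle profile.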

Row | Structure (SMILES) | Euclidean distance
1 | Cc1nnc(SCC2=C(C(=O)O)N3C(=O)[C@@H](NC(=O)Cn4cc(Cl)c(=O)c(Cl)c4)[C@H]3SC2)s1 [Cefazedone] | 1.36
2 | Cc1ccc([C@@H]2O[C@H](CO)[C@@H](O)[C@H](O)[C@H]2O)cc1Cc1ccc(-c2ccc(F)cc2)s1 [Canagliflozin hemihydrate] | 1.46
3 | C/C(=N\NC(=S)N1CCC1)c1ccccn1 | 3.65
4 | C[n+]1c2ccccc2nc2ccccc21 [Phenazine methosulfate] | 5.13
5 | COC(=O)C1=C(C)NC(C)=C(C(=O)OC2CCCN(Cc3ccccc3)C2)C1c1cccc([N+](=O)[O-])c1 (stereo not given) [Benidipine HCl] | 1.39
6 | Nc1nccc(Oc2ccc(NC(=O)c3c[nH]cc(-c4ccc(F)cc4)c3=O)cc2F)c1Cl | 1.57
7 | CC(C)N(CCC(=O)c1ccc2ccccc2c1)Cc1ccccc1 | 1.68
8 | O=C1c2c(O)ccc(O)c2C(=O)c2c(NCCNCCO)ccc(NCCNCCO)c21 [Mitoxantrone 2HCl] | 5.6
9 | NCCc1c[nH]cn1 [Histamine Phosphate] | 1.2
10 | C=C1CC[C@H]2C(=C)CC[C@H]3C(=C)C(=O)O[C@@H]3[C@@H]12 [Dehydrocostus Lactone] | 6.1
11 | CCCC(=O)OCOC(=O)C1=C(C)NC(C)=C(C(=O)OC)C1c1cccc(Cl)c1Cl (stereo not given) [Clevidipine Butyrate] | 1.64
12 | CN1CCN(C2=Nc3cc(Cl)ccc3Nc3ccccc32)CC1 [Clozapine] | 1.75
13 | COCC(=O)Nc1c(I)c(C(=O)NCC(O)CO)c(I)c(C(=O)N(C)CC(O)CO)c1I (stereo not given) [Iopromide] | 1.53
14 | CNCCC=C1c2ccccc2CCc2ccccc21 [Nortriptyline hydrochloride] | 1.69
15 | CC[C@@H](CO)NCCN[C@@H](CC)CO [Ethambutol 2HCl] | 1.58
16 | CC#CCn1c(N2CCC[C@@H](N)C2)nc2c1c(=O)n(Cc1nc(C)c3ccccc3n1)c(=O)n2C [Linagliptin] | 0.904
17 | CONC(=O)Nc1ccc(-c2sc3c(c2CN(C)C)c(=O)n(-c2ccc(OC)nn2)c(=O)n3Cc2c(F)cccc2F)cc1 [Relugolix] | 1.06
18 | Cc1ccc(/C(=C\CN2CCCC2)c2ccccn2)cc1 [Triprolidine Hydrochloride] | 0.627
19 | NCCCC[C@H](NC(=O)[C@@H](NC(=O)[C@H](Cc1c[nH]c2ccccc12)NC(=O)[C@H](CCCCN)NC(=O)[C@H](CCCCN)NC(=O)[C@H](Cc1c[nH]c2ccccc12)NC(=O)[C@H](Cc1c[nH]c2ccccc12)NC(=O)[C@H](CCCCN)NC(=O)[C@@H](N)CCCCN)C(c1ccccc1)c1ccccc1)C(N)=O | 4.67
20 | Nc1nccc2c1ncn2C1C=C(CO)C(O)C1O (stereo not given) [3-Deazaneplanocin A (DZNeP)] | 2.28
21 | Clc1ccc(Nc2nnc(Cc3ccncc3)c3ccccc23)cc1 [Vatalanib (PTK787) 2HCl] | 1.01
22 | O=c1cc(-c2ccccc2)oc2cc(O)c(O)c(O)c12 [Baicalein] | 1.38
23 | C/C=C1/[C@H](O[C@@H]2O[C@H](CO)[C@@H](O)[C@H](O)[C@H]2O)OC=C(C(=O)OC)[C@H]1CC(=O)OCCc1ccc(O)c(O)c1 [Oleuropein] | 0.802
24 | C[C@@H]1O[C@@H](Oc2c(-c3ccc(O)c(O)c3)oc3cc(O)cc(O)c3c2=O)[C@H](O)[C@H](O)[C@H]1O [Quercitrin] | 1.05
25 | C=C(CC)C(=O)c1ccc(OCC(=O)O)c(Cl)c1Cl [Ethacrynic Acid] | 1.19
26 | CC[C@H](C)[C@H](NC(=O)[C@H]([C@@H](C)CC)N(C)C(C)=O)C(=O)N[C@H](C(=O)N[C@@H](CC(C)C)C(=O)[C@@]1(C)CO1)[C@@H](C)O [Epoxomycin] | 2.19
27 | Oc1c(Cl)cc(Cl)c(Cl)c1Cc1c(O)c(Cl)cc(Cl)c1Cl [Hexachlorophene] | 2.16
28 | C[C@H](CCC(=O)O)[C@H]1CC[C@H]2[C@@H]3CC[C@@H]4C[C@H](O)CC[C@]4(C)[C@H]3C[C@H](O)[C@]12C [Deoxycholic acid] | 0.886
29 | CC(=O)O[C@H]1C(=O)[C@@]2(C)[C@H]([C@H](OC(=O)c3ccccc3)[C@]3(O)C[C@H](OC(=O)[C@H](O)[C@@H](NC(=O)c4ccccc4)c4ccccc4)C(C)=C1C3(C)C)[C@]1(OC(C)=O)CO[C@@H]1C[C@@H]2O [Paclitaxel] | 3.07
30 | Cc1ccccc1OCC(O)CO (stereo not given) [Mephenesin] | 0.824
